TRAIL sens C8: sensitizes caspase-8 expressing cells to TRAIL. actives 1% (n = 360,000). NB7+C8 cells + TRAIL, ATPlite viability luminescence. AID 624354. inhibition (viability loss, TRAIL sensitization), % at 10 µM;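 active means compounds causing at least 50% loss of cell viability in the single-dose screen, relative to plate controls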
SENP7 block: inhibitors of human SENP7 protease | inhibition, % at 5 µM | Q9BQF6 | AID 434973 | actives 1.5% (n = 330,000) | recombinant SENP7, Z-RLRGG-aminoluciferin luminescence, 40 min;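 active means inhibition above about 50% at the single test dose, limit read from the data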;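 further: plate controls were DMSO with enzyme for no effect and no enzyme buffer wells for full effect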
SENP6 block: blocks the human protease SENP6. actives 1.8% (n = 330,000). inhibition, % at 10 µM. Recombinant SENP6 catalytic domain, aminoluciferin luminescence. Q9GZR1;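 active means inhibition above about 50% at the single tested dose, limit read from the data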;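 further: plate controls were DMSO wells with enzyme for no effect and DMSO wells lacking enzyme for full effect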
Target sequence (Q9GZR1 628-1112 limits assumed): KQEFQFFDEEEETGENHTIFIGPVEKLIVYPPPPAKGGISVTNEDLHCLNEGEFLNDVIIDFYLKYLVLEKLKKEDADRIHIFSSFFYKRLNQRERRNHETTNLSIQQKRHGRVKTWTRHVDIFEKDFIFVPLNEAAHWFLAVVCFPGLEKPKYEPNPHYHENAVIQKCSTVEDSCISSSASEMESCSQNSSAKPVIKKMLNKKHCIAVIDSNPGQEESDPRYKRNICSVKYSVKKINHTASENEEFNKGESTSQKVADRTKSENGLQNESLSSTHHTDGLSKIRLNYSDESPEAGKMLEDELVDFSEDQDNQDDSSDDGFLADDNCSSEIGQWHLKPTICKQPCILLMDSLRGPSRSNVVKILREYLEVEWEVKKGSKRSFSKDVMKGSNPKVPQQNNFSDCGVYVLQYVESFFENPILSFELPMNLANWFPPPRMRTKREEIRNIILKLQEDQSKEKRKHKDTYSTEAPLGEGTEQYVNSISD
PPC-1+TRAIL kill: PPC-1 cancer cell killing with TRAIL present; PPC-1 cells + TRAIL, ATPLite viability luminescence; cell killing (% activity), % at 4 µM or 5 µM; actives 0.41% (n = 220,000); AID 1443;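 active means cell killing above 50% in the first pass at 4 µM, then a duplicate retest at 5 µM averaging 50% or more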;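 further: plate controls were cells with TRAIL plus DMSO for no effect and medium-only wells lacking cells for full effect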
SENP8 block-1: inhibitors of human SENP8 protease. Q96LD8. purified SENP8, Z-RLRGG-aminoluciferin cleavage, luminescence. inhibition, % at 10 µM. actives 1.2% (n = 330,000); in the data active means inhibition above about 50%
SENP8 block-2: SENP8 (human) protease inhibition; recombinant SENP8, Nedd8 substrate fluorescence; inhibition, % at 20 µM; actives 0.64% (n = 360,000); AID 602440; in the data active means inhibition mostly above about 40%, no sharp cut-off; inactive means mostly below about 27%
SENP8 conf: confirmation of human SENP8 protease inhibitors; actives 40% (n = 6,200); shares compounds with SENP7 block; Recombinant SENP8, Z-RLRGG-aminoluciferin luminescence, 60 min; inhibition, % at 12.5 µM;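 active means mean inhibition across replicates above about 50%, limit read from the data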
SENP6 confirm: human SENP6 inhibition, confirmed. shares compounds with SENP7 block. recombinant SENP6, Z-RLRGG-aminoluciferin luminescence. inhibition, % at 12.5 µM. actives 58% (n = 6,200). AID 488915
SENP7 confirm: human SENP7 inhibition, confirmed. shares compounds with SENP7 block. recombinant SENP7, Z-RLRGG-aminoluciferin luminescence, 40 min. inhibition, % at 12.5 µM. actives 69% (n = 6,200)
Casp3 select: selectivity test for SENP inhibitors: human caspase-3 inhibition. shares compounds with SENP7 block. purified caspase-3, Z-DEVD-aminoluciferin luminescence, 60 min. inhibition, % at 12.5 µM. actives 60% (n = 6,200). AID 488918;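 active means mean inhibition above about 50%, limit read from the data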;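 further: plate controls were enzyme with DMSO for no effect and wells without caspase-3 for full effect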
SENP luc ctr: interferes with luciferase luminescence in SENP counter-screen; shares compounds with SENP7 block; AID 488919; actives 39% (n = 6,200); Pre-incubated SENP8/Z-RLRGG-aminoluciferin, luciferase luminescence interference; inhibition, % at 12.5 µM;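 active means mean inhibition above about 50% when retested at one dose, limit read from the data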;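 further: plate controls were DMSO wells with completed reaction for no effect and substrate without enzyme for full effect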
Starred values were filed as active, the others as inactive; i = inactive; . = not tested or not shown. The list is not random: actives were taken first. Their share in the collection is about 3%.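 How the source made its calls, unless noted: active means mean inhibition above about 50% in the one-dose retest (limit read from the data); inactive means the rest.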

SMILES	TRAIL sens C8	SENP7 block	SENP6 block	PPC-1+TRAIL kill	SENP8 block-1	SENP8 block-2	SENP8 conf	SENP6 confirm	SENP7 confirm	Casp3 select	SENP luc ctr
COc1ccc(S(=O)(=O)N2CCOCC2)cc1NC(=O)COC(=O)c1ccc([N+](=O)[O-])s1	-9	33	53*	.	67*	37	-6	83*	35	3	3
COc1cccc(C=Nc2cccc3c(=O)[nH][nH]c(=O)c23)c1O	45	93*	67*	11	65*	-36	10	15	9	30	15
CC(C)(C)C(=O)Nc1sc(-c2ccccc2)cc1C(=O)O	30	30	58*	-5	19	-194	39	30	70*	40	52*
Cc1cccc(C)c1NC(=O)C(c1ccc([N+](=O)[O-])cc1)N(C)C(=O)c1ccccn1 (stereo not drawn)	11	2	11	2	2	10	.	.	.	.	.
CCOCC(=O)Nc1ccccc1C(=O)O	2	-4	5	13	-3	11	.	.	.	.	.
O=c1nc(Nc2ccc([N+](=O)[O-])cc2)[nH]c(=O)[nH]1	-6	7	-10	.	8	26	.	.	.	.	.
N/C(=N\OC(=O)CCCc1ccccc1)c1ccccn1	-11	37	50*	25	12	4	28	28	73*	73*	54*
Cc1c(-c2ccc(OCc3ccccc3)cc2)nc2ccccc2c1C(=O)O	10	-6	-5	.	6	-38	.	.	.	.	.
CCCNC(=O)C1CC(=O)N(c2ccc(OCc3ccc(Cl)cc3)cc2)C1 (stereo not drawn)	7	88*	84*	.	61*	4	37	37	38	44	13
O=C(NCCN1C(=O)S/C(=C\c2cccs2)C1=O)c1ccc(=O)[nH]c1	.	2	0	6	9	.	.	.	.	.	.
COc1ccc(NC(=O)c2cc(F)cc(F)c2)cc1Cl	-3	24	13	7	-9	5	.	.	.	.	.
O=C(Cn1cc(SCc2ccc(Cl)cc2)c2ccccc21)N1CCOCC1	-5	49	67*	-6	44	19	13	65*	82*	26	21
Nc1nc(-c2ccc3ccccc3c2)cs1	33	74*	33	34	69*	-255	0	83*	97*	64*	84*
NC(=O)NC[C@@H]1CC[C@@H](Cc2ccc(-c3ccccc3)cc2)O1	-4	14	.	.	.	1	.	.	.	.	.
Cc1ccc(NC(=O)c2sccc2C)nc1	-9	99*	99*	.	92*	7	94*	95*	102*	98*	92*
COc1cc(/C=N/NC(=O)c2ccoc2C)ccc1O	-3	61*	68*	18	60*	-22	66*	64*	89*	89*	69*
COc1cccc(-c2ccc(-c3noc(-c4cccs4)n3)c(OC)n2)c1	15	-3	-23	12	3	-464	.	.	.	.	.
COc1cccc(CNC(=O)c2ccc(COc3ccccc3)cc2)c1	2	-12	-7	.	-7	11	.	.	.	.	.
COc1ccc(/C(O)=C2/C(=O)C(=O)N(CCCN3CCOCC3)C2c2ccc(Cl)cc2)cc1 (stereo not drawn)	-8	.	.	.	.	-41	.	.	.	.	.
COc1cccc2oc3ccc(C#CC4(N)CCCCC4)cc3c(=O)c12	35	13	54*	.	31	i	55*	52*	81*	70*	13
CCCCC(=O)N(C)c1c(CC)nc2c(OCc3cccc(Cl)c3)cccn12	5	.	.	.	.	4	.	.	.	.	.
CC1CCN(C2=C(NS(=O)(=O)c3ccc(Br)cc3)C(=O)c3ccccc3C2=O)CC1	-2	27	55*	.	29	26	9	14	-2	15	0
COc1cccc(N2CC(C(=O)Nc3nnc(SCC(=O)Nc4ccc(NC(C)=O)cc4)s3)CC2=O)c1 (stereo not drawn)	-17	-1	0	.	2	8	.	.	.	.	.
Cc1ccc(/C=C2\SC(=S)N(CCC(=O)NNC(=O)c3ccc(O)cc3)C2=O)cc1	12	-4	3	.	-8	23	.	.	.	.	.
O=C1OC(c2ccccc2)=C/C1=C/c1cccs1	-6	57*	59*	8	38	11	24	37	46	35	20
SMILES	TRAIL sens C8	SENP7 block	SENP6 block	PPC-1+TRAIL kill	SENP8 block-1	SENP8 block-2	SENP8 conf	SENP6 confirm	SENP7 confirm	Casp3 select	SENP luc ctr
OCc1ccc(N=Nc2ccccc2)cc1	5	55*	43	.	24	20	35	35	74*	52*	53*
O=C(Nc1cccnc1)c1cc(-c2cccs2)on1	-2	84*	74*	9	51*	-8	16	34	80*	79*	-1
C/C(CCc1ccc2c(c1)OCO2)=N\N=C1\NC(=O)CC(C(=O)Nc2ccccc2F)S1 (stereo not drawn)	-4	4	0	-2	6	11	.	.	.	.	.
CC(=O)C(C(c1ccccc1)c1c[nH]c2ccccc12)[N+](=O)[O-] (stereo not drawn)	22	-1	-7	.	1	11	.	.	.	.	.
CCCc1cc(=O)n2c([nH]c3ccccc32)c1C#N	5	8	51*	22	42	-266	24	38	51*	53*	44
CCCCNC(=O)C1CC(=O)N(CCc2ccc(C)cc2)C1 (stereo not drawn)	-21	1	-1	.	4	14	.	.	.	.	.
COc1ccc(NC(=O)CCCc2nc3ccccc3c(=O)[nH]2)cc1Cl	5	1	7	.	3	11	.	.	.	.	.
CCOC(=O)c1c(NC(=O)/C=C/c2ccc(C)o2)sc(C)c1C	-7	-7	-5	-5	-6	-81	.	.	.	.	.
O=C(COC(=O)c1cccs1)Nc1cccc(S(=O)(=O)NC2=NCCCCC2)c1	-5	5	-6	4	-3	12	.	.	.	.	.
COc1cc(O)cc2cc3c(c(O)c12)C(=O)CC(C)(O)O3 (stereo not drawn)	-8	13	58*	7	21	11	2	9	17	24	30
COc1ccc(-c2cc3nc4n(c(=O)c3s2)CCC4)cc1	71*	96*	95*	-11	91*	-337	12	62*	81*	76*	12
CC(=O)Oc1ccc2occ(C(=O)c3ccccc3)c2c1	2	31	32	.	32	8	.	.	.	.	.
O=C(CC(Nc1ccc(Cl)cc1Cl)C(=O)O)c1ccccc1 (stereo not drawn)	25	-5	-14	3	-2	26	.	.	.	.	.
